Test [1] has as its target human CYP19A1, CYP19A1 (gene 1588) (UniProt P11511). The test is described as follows: NVS_ADME_hCYP19A1: NovaScreen (NVS) CYP450-related Enzyme Activity (ADME) Assay for human CYP19A1 (AID 2283098). The essentials: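 Fluorescence intensity read-out; activity taken as signal loss relative to acetonitrile vehicle. Extracted enzyme, specific substrate, no cells, 0.5 h exposure. Duplicate single-point screen at 10 uM, then concentration–response follow-up for actives.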

In test [2] the target is human CYP1A1, CYP1A1 (gene 1543) (UniProt P04798). The test is described as follows: NVS_ADME_hCYP1A1: NovaScreen (NVS) CYP450-related Enzyme Activity (ADME) Assay for human CYP1A1 (AID 2283100). The essentials:
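Cell-free fluorescence assay of recombinant human CYP1A1 activity with a specific substrate, read 1 h after dosing. Compounds were screened in duplicate at 10 uM, then hits tested in concentration-response up to 20 uM; acetonitrile served as baseline.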

The target of test [3] is human CYP1A2, CYP1A2 (gene 1544) (UniProt P05177). The test is described as follows: NVS_ADME_hCYP1A2: NovaScreen (NVS) CYP450-related Enzyme Activity (ADME) Assay for human CYP1A2 (AID 2283102).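 Note: fluorescence from turnover of a fluorogenic substrate by recombinant insect-cell CYP1A2; potency for inhibition since loss of fluorescence marks reduced CYP1A2 activity.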 On the procedure: NVS_ADME_hCYP1A2 is a biochemical, single-readout assay that uses extracted gene-proteins from insect cells in a cell-free assay. Measurements were taken 0.5 hour after chemical dosing in a 96-well plate.NVS_ADME_hCYP1A2 is one of one assay component(s) measured or calculated from the NVS_ADME_hCYP1A2 assay. It is designed to make measurements of enzyme activity, a form of enzyme reporter, as detected with fluorescence intensity signals by Fluorescence technology.Data from the assay component NVS_ADME_hCYP1A2 was analyzed into 1 assay endpoint. This assay endpoint, NVS_ADME_hCYP1A2, was analyzed in the positive analysis fitting direction relative to Acetonitrile as the negative control and baseline of activity. Using a type of enzyme reporter, loss-of-signal activity can be used to understand changes in the enzymatic activity as they relate to the gene CYP1A2. Furthermore, this assay endpoint can be referred to as a primary readout, because this assay has produced multiple assay endpoints where this one serves a enzymatic activity function. To generalize the intended target to other relatable targets, this assay endpoint is annotated to the cyp intended target family, where the subfamily is xenobiotic metabolism. […]
human CYP1A2, CYP1A2 (gene 1544), sequence (P05177 whole entry, looked up): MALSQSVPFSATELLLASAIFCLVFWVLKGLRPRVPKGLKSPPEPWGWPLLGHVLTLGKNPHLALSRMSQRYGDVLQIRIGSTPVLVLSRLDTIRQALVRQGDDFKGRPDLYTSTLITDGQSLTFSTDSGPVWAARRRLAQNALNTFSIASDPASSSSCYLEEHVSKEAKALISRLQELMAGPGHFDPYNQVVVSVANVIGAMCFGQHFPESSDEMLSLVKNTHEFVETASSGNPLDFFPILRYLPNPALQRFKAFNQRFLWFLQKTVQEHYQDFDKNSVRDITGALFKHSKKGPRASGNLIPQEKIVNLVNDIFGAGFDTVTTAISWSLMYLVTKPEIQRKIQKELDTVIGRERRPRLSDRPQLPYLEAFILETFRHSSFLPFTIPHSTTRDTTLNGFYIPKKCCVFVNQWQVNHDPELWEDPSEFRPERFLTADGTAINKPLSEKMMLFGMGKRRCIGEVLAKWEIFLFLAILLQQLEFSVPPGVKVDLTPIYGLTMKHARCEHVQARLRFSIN

Test [4] addresses human CYP2B6, CYP2B6 (gene 1555) (UniProt P20813). Kind of test: NVS_ADME_hCYP2B6: NovaScreen (NVS) CYP450-related Enzyme Activity (ADME) Assay for human CYP2B6 (AID 2283101). Put shortly: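 Fluorescence-based enzyme activity of recombinant human CYP2B6, measured 1 h post-dose against acetonitrile vehicle baseline. Screened at a single concentration of 10 uM in duplicate before concentration-response follow-up.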

The target in test [5] is human CYP2D6, CYP2D6 (gene 1565) (UniProt P10635). Kind of test: NVS_ADME_hCYP2D6: NovaScreen (NVS) CYP450-related Enzyme Activity (ADME) Assay for human CYP2D6 (AID 2283107). Put shortly: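 Cell-free assay using recombinant enzyme expressed in insect cells, with fluorescence-intensity readout of enzyme activity 1 hour after chemical dosing. Loss of signal versus acetonitrile negative control indicates inhibition. Primary screen ran in duplicate at 10 uM; actives were retested in concentration series.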
human CYP2D6, CYP2D6 (gene 1565), sequence (P10635 whole entry, looked up): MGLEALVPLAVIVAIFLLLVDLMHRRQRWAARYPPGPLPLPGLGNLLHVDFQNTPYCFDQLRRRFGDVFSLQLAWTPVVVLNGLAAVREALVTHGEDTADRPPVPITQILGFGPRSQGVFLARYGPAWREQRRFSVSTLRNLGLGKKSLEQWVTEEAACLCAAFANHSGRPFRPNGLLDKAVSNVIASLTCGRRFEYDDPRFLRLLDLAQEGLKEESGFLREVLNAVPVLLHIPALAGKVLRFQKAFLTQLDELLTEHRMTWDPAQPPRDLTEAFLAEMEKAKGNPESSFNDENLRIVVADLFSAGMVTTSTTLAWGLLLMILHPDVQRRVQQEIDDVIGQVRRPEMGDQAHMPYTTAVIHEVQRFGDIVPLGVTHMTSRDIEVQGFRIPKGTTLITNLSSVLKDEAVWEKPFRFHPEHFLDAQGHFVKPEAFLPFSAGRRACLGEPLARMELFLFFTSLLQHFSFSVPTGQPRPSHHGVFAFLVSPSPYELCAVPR

Test [6] deals with human CYP2C9, CYP2C9 (gene 1559) (UniProt P11712). The test is described as follows: NVS_ADME_hCYP2C9: NovaScreen (NVS) CYP450-related Enzyme Activity (ADME) Assay for human CYP2C9 (AID 2283108). The essentials: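 Recombinant human CYP2C9 expressed in SF9 cells, fluorogenic substrate, fluorescence read 0.75 h after dosing. Chemicals first run in duplicate at 10 uM, with actives followed in concentration series; loss of signal versus acetonitrile baseline.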
human CYP2C9, CYP2C9 (gene 1559), sequence (P11712 whole entry, looked up): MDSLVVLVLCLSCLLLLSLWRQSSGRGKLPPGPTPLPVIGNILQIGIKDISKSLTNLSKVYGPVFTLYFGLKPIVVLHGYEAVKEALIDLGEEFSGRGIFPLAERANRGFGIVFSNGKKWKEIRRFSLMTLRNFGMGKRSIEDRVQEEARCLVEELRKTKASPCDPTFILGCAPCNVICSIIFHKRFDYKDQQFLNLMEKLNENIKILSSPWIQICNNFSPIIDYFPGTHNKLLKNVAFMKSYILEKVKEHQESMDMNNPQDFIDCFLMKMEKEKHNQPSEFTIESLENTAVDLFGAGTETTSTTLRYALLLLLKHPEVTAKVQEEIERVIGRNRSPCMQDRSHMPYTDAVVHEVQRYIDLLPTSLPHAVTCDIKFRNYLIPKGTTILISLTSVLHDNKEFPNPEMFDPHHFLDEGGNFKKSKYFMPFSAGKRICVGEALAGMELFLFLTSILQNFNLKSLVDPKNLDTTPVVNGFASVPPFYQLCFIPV

Structures are written as SMILES. Inconclusive results are not listed. The source made the active and inactive calls. Rule for the calls: active = hit-call score of the fitted dose curve at least 0.9, where 1 is the maximum; inconclusive = response in the unintended direction; inactive = score below 0.9.

human CYP1A1, CYP1A1 (gene 1543), sequence (P04798 whole entry, looked up): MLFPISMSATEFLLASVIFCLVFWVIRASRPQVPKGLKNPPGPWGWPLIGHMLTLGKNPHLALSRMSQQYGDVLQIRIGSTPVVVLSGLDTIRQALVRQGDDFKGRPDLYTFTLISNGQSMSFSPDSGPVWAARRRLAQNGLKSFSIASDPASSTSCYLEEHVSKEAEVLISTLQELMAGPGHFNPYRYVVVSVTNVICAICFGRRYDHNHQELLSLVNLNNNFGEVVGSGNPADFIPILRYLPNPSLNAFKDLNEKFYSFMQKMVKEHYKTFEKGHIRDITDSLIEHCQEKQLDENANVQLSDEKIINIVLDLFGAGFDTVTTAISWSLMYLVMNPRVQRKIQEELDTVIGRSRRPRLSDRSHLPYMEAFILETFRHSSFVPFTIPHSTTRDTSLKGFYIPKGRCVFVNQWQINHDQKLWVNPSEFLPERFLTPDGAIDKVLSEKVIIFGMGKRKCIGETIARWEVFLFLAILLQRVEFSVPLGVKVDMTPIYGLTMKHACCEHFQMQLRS
human CYP2B6, CYP2B6 (gene 1555), sequence (P20813 whole entry, looked up): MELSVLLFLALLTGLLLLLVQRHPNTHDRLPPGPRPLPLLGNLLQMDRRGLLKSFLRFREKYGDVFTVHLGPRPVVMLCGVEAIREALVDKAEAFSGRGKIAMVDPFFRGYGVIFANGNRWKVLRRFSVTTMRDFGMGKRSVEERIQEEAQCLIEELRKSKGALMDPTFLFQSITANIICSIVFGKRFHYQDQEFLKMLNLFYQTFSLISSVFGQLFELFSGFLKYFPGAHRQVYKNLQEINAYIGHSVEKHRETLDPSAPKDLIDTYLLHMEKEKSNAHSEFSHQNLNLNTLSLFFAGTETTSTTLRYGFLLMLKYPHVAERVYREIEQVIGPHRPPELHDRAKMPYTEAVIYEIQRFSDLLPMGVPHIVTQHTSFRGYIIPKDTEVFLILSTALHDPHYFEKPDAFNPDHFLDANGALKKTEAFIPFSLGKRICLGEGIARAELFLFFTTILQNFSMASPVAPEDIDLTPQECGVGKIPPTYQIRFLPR
human CYP19A1, CYP19A1 (gene 1588), sequence (P11511 whole entry, looked up): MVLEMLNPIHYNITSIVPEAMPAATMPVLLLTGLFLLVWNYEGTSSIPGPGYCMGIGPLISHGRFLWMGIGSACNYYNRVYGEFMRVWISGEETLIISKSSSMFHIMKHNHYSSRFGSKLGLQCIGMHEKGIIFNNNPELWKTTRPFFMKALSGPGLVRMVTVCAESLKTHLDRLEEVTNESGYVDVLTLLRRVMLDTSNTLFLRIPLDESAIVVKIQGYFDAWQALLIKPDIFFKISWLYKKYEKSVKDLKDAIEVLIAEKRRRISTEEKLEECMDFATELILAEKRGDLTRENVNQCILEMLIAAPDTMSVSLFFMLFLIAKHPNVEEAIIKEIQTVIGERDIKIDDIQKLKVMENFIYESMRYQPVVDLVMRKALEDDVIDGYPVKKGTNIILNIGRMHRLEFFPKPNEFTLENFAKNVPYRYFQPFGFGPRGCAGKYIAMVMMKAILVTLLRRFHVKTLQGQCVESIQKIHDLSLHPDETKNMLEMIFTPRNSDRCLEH

Consider `CCCCCCc1ccc(N)cc1`, for which, in test [1], the result was inactive.
Take `CCCCCC(C)OC(=O)COc1ccc(Cl)c2cccnc12` (configuration not stated): in test [2], the outcome was inactive. In addition, in test [3], the half-maximal activity concentration (AC50) was 0.751 µM (active).
For `CN(Cc1cnc2nc(N)nc(N)c2n1)c1ccc(C(=O)N[C@@H](CCC(=O)O)C(=O)O)cc1`, the molecule was classed as inactive in test [4].
Turning to `CCCCCCCCCCCCCCCCCC[N+](C)(C)Cc1ccccc1`, in test [5], the half-maximal activity concentration (AC50) was 0.425 µM (active).
As for `c1cc[nH]c1`, in test [5], the result was inactive.
`CC1=NN(c2ccccc2)C(=O)C1`: the AC50 in test [6] is 3.06 µM (active).
